Bioassay records: PubChem, several laboratories
Hits are enriched below; roughly 3.4% of the tested compounds scored in any of these assays.
PTPN22 inh 2 = LYP (human) phosphatase inhibition. inhibition, % at 2 µM. 96,000 tested, 0.21% active. recombinant LYP catalytic domain, DiFMUP fluorescence. Q9Y2R2. AID 640;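 active = inhibition at 2 µM at or above a set limit, the screen mean plus 3 SD, cut at about 24% in these data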;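 note: 0% = DMSO with enzyme and 100% = enzyme fully blocked by orthovanadate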
ERb SRC1 inh = ER-beta (human) coactivator binding inhibition | TR-FRET ER-beta LBD / SRC1-Cy5 peptide binding; receptor agonist-loaded with 1 µM estradiol | AID 633 | 86,000 tested, 1.3% active | Q92731 | inhibition, % at 25.6 µM;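 active = compounds whose percent inhibition of the receptor-coactivator binding signal exceeds about 50% in the single-dose screen, limit read from the data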;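 note: 0% = receptor plus peptide wells without compound and 100% = peptide-only wells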
Target sequence (Q92731 whole entry, looked up, the tested form may be a part): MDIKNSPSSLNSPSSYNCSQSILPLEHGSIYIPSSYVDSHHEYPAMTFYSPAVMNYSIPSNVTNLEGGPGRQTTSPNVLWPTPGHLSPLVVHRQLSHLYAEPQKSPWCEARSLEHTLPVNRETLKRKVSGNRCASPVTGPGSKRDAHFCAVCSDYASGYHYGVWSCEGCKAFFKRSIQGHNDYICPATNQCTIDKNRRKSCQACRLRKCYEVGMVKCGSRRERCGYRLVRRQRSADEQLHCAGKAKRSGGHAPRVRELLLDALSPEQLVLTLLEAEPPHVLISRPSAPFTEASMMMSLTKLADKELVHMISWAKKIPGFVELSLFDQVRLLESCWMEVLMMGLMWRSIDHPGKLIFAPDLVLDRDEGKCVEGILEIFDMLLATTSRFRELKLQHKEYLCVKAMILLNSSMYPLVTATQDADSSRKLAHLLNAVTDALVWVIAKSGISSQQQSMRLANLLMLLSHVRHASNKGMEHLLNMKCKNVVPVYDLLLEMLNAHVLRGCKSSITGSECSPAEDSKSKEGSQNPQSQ
ERa SRC1 inh = ER-alpha (human) coactivator binding inhibition; TR-FRET ER-alpha LBD / SRC-1 peptide, estradiol-bound; 86,000 tested, 1.7% active; AID 629; inhibition, % at 25.6 µM; in the data active = inhibition above about 50%;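 note: 0% = receptor plus peptide control and 100% = peptide only without receptor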
FAK blocker = FAK (human) kinase inhibition; Q05397; biochemical FAK kinase activity assay; inhibition, %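 (tested at 7 µM)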; 97,000 tested, 0.84% active; in the data active = inhibition above about 19%;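 note: 0% = DMSO and 100% = reference compound high control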
PTPN22 act = activators of human LYP (PTPN22) phosphatase; recombinant LYP, DiFMUP fluorescence; 0 = plate median, 100 = signal doubled; activation, % at 2 µM; 96,000 tested, 0.11% active; AID 697;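 active = activation at 2 µM above a set limit, the mean plus 5 SD, cut at about 37% in these data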
ERa coact pot = ER-alpha (human) coactivator binding potentiation; TR-FRET ERalpha-LBD/SRC-Cy5 coactivator binding, 2 h; 100 = basal binding, no effect; AID 639; coactivator binding (% of control), % at 25.6 µM; 86,000 tested, 1.3% active; in the data active = activity above about 200%;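 note: binding measured in presence of low estradiol as agonist stimulus; 0% = peptide alone without receptor and 100% = receptor with peptide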
Active calls of the source: *; · = not tested or not shown; [ ] = remark or other dose.

SMILES	PTPN22 inh 2	ERb SRC1 inh	ERa SRC1 inh	FAK blocker	PTPN22 act	ERa coact pot
CC(=O)N1CCN(c2ccccc2NC(=O)c2cc(Br)ccc2Cl)CC1	12	-1	3	-1	-12	65
O=c1oc2ccccc2cc1-c1nc2c(s1)CCCC2	7	·	·	4	-8	·
COc1cc(S(=O)(=O)n2nc(C)cc2C)c(OC)cc1Cl	9	-1	7	1	-7	81
O=C(CSc1nnc(-c2cccs2)n1-c1ccccc1)N1CCc2ccccc21	6	-1	12	-42	-7	925*[fluorescence artefact?]
Cc1ccc(S(=O)(=O)Cc2ccc(C(=O)N3CCc4ccccc4C3)o2)cc1	9	76*	78*[fluorescence artefact?]	16	-10	50
CSc1nnc(COc2ccc(C)cc2)n1N	-14	14	16	37*	10	94
Cc1nc2sccn2c1-c1csc(NCc2ccccc2)n1	-3	-2	3	10	2	81
O=S(=O)(c1cccc(-c2cn3cccnc3n2)c1)N1CCCCCC1	-2	32	58*	-1	1	124
CCc1nc(SCC(=O)N2CCCc3ccccc32)c2oc3ccccc3c2n1	5	10	5	7	-5	134
O=C(Nc1ccc(O)cc1C(=O)O)c1ccc2c(c1)C(=O)N(Cc1ccco1)C2=O	12	54*	49	-2	-16	34
NC(=O)SC/C(=N\S(=O)(=O)c1ccccc1)Nc1ccccc1	-10	97*[fluorescence artefact?]	0	2	9	97
O=c1cc(CSc2nnnn2-c2ccccc2)nc(Nc2ccc(F)cc2)[nH]1	11	32	53*	7	-9	373*
CCOc1ccc(N=C2NC(=O)S/C2=C\c2ccc(OC)cc2)cc1	16	50*	67*	19	-14	194
Cc1csc(NC(=O)c2sc3nc(-c4cccs4)ccc3c2N)n1	7	53*[fluorescence artefact?]	85*[fluorescence artefact?]	0	-5	41
Cc1[nH]nc(SCC(=O)N2CCCCC2)c1[N+](=O)[O-]	-6	-4	-7	0	8	691*[fluorescence artefact?]
CCCCc1c(C)nn(-c2nnc3c4ccccc4n(CC)c3n2)c1C	9	31	52*[fluorescence artefact?]	0	-10	141
COc1ccc(-c2nnc3sc(-c4ccc(Br)o4)nn23)cc1OC	·	29	62*	·	·	139
O=C(NCc1ccco1)/C(=C/c1cccnc1)NC(=O)c1ccco1	15	·	·	0	-14	·
COC(=O)Nc1c(-c2ccccc2)nc2ccc(C)cn12	·	83*	3	·	·	101
CC(=O)Nc1ccc(Nc2nc(C)nc3c2oc2ccccc23)cc1	-6	6	-2	3	3	96
Cc1ccc(S(=O)(=O)c2cc3c(=O)n4ccccc4nc3n(Cc3ccco3)c2=N)cc1C	8	50*[fluorescence artefact?]	75*[fluorescence artefact?]	4	-9	38
CCOC(=O)c1ccc(NC(=O)CC2NCCNC2=O)cc1 (configuration not stated)	32*	-4	-5	0	-30	101
CCCc1cc2c(=O)c(-c3ccccn3)c(C)oc2cc1O	·	17	12	·	·	87
O=C(Nc1nc(-c2cc(Cl)sc2Cl)cs1)c1ccc(Br)s1	9	·	·	-1	-10	·
O=c1[nH]c2ccc(Br)cc2c(-c2ccccc2)c1CN1CCOCC1	2	-3	4	4	-2	89
SMILES	PTPN22 inh 2	ERb SRC1 inh	ERa SRC1 inh	FAK blocker	PTPN22 act	ERa coact pot
O=C1c2ccccc2CC1(Cc1ccccc1)Cc1ccccc1	-7	-6	1	-1	8	279*
CCCSc1nnc(NC(=O)Nc2ccc(F)cc2)s1	·	8	11	·	·	247*
CCOc1cccc(CNc2ccc(O)cc2)c1OCc1ccccc1Cl	·	·	·	37*	·	·
Cc1cc(C)n(-c2nc3ccccc3c(=O)n2OCCOc2ccccc2)n1	4	56*[fluorescence artefact?]	7	-1	-1	33
CC1(C)C(=O)Nc2ccccc2N1C(=O)COC(=O)C12CC3CC(CC(O)(C3)C1)C2	3	78*[fluorescence artefact?]	88*[fluorescence artefact?]	11	1	54
CN(C)CCOc1nc(-c2ccccc2)nc2c1oc1ccccc12	10	-4	-3	-2	-7	88
COCCn1c(C)cc(C(=O)CSc2nc(C)nc3sc4c(c23)CCC4)c1C	5	7	-6	-2	-3	370*[fluorescence artefact?]
O=C(NCc1ccco1)c1cc2ccc(O)cc2oc1=O	-14	72*	64*	6	9	91
CCOc1ccccc1C(=O)N1CCN=C1SCc1cccnc1	11	-17	2	-2	-10	117
Cc1ccc2cc(C#N)c(SCC(=O)NCc3ccco3)nc2c1	8	35	55*[fluorescence artefact?]	12	-8	237*
COc1cccc(Nc2ncccc2C(=O)Nc2ccccc2)c1	-16	-2	-8	-2	18	140
CCN1C(=O)/C(=C2/Sc3ccc(OC)cc3N2C)SC1=Nc1ccc(C(C)=O)cc1	0	31	36	-1	3	96
COc1ccc(C2(C)NC(=O)N(CC(=O)Nc3ccc4c(c3)OCO4)C2=O)cc1OC (configuration not stated)	8	-8	-14	2	-5	79
CCSc1nn2c(=O)c3ccccc3nc2s1	-2	·	·	-10	2	·
CCOC(=O)c1c(N2C(=O)Nc3cc(Cl)c(Cl)cc3N2O)sc2c1CCCCC2	32*	·	·	18	-30	·
Cc1ccc(C)c(NC(=O)CCC(=O)OC(C(=O)c2ccccc2)c2ccccc2)c1 (configuration not stated)	2	·	·	-3	3	·
N#Cc1cc(Sc2ccccn2)c(Sc2ccccn2)cc1C#N	-8	-4	-5	0	6	213*
CCCCNC(=O)CN(c1cccc(Br)c1)S(C)(=O)=O	4	-3	-7	1	-4	110
Cc1cc(NC(=O)c2c(F)cccc2F)n(-c2nc3ccccc3[nH]2)n1	-6	8	32	0	2	136
O=c1[nH]c2cc3c(cc2cc1C(c1nnnn1Cc1ccccc1)N1CCN2CCCC2C1)OCCO3 (configuration not stated)	-1	44	72*[fluorescence artefact?]	2	-1	129
CCOC(=O)c1cc2sc(C)cc2n1CCCN1C(=O)c2ccccc2C1=O	-5	-13	-3	-11	5	97
Cc1ccc(-c2nnc(SCC(=O)Nc3ccc(S(=O)(=O)N4CCCCCC4)cc3)o2)cc1	6	3	11	-5	-6	119
CCOc1ccc(-c2nnn(CC#N)n2)cc1OC	-8	-2	-8	2	7	118
